# Inconclusive results are not listed. Where a call stands in place of a potency, no number is given. Activity calls are given as the source filed them. Unless noted, calls follow the shape of the dose curve; as a rule, active = well fitted curve in the direction sought with a large enough effect in the repeat runs; inconclusive = weak or mixed curves; inactive = no such curve, though single readings can be large; an effect the other way counts as inactive or inconclusive.
# Columns and labels:
# [1] = Primary qHTS for small molecule stabilizers of the endoplasmic reticulum resident proteome: Secreted ER Calcium Modulated Protein (SERCaMP) assay (AID 1508630; active = well fitted curve in the direction sought with a large enough effect; an effect the other way counts as inactive or inconclusive)
# Procedure, shortened: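 GLuc-SERCaMP-expressing SH-SY5Y cells, pretreated 16 h with compound, are challenged with thapsigargin to empty ER calcium stores; after 4 h, coelenterazine is added directly to the medium and luminescence is imaged.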
# [2] = A High-Content qHTS Against Drug Library for the Identification of Small Molecules that Inhibit DYT1 Early Onset Primary Dystonia-Associated Cell Pathology (AID 1645839; calls by dose curve; also: potency is read from the fitted curve at half-maximal effect)
# Procedure, shortened: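 Readout: %pathology, the punctate EGFP-TorsinA distribution from imaging, as the primary channel and cell count as the toxicity counterscreen. HEK293 Flp-In cells expressing delE TorsinA were induced with tetracycline and treated with compound for 48 h.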
# [3] = biological target: Cytochrome P450 2D6 (Homo sapiens) (UniProt P10635); test: Cytochrome P450 family 2 subfamily D member 6 (CYP2D6) small molecule antagonists: luciferase biochemical (cell-free) qHTS assay (AID 1645840); also: nearly all actives have a fitted effect of over 55% in size; also: potency is read from the fitted curve at half-maximal effect
# Sequence of Cytochrome P450 2D6 (Homo sapiens) (P10635 whole entry, looked up): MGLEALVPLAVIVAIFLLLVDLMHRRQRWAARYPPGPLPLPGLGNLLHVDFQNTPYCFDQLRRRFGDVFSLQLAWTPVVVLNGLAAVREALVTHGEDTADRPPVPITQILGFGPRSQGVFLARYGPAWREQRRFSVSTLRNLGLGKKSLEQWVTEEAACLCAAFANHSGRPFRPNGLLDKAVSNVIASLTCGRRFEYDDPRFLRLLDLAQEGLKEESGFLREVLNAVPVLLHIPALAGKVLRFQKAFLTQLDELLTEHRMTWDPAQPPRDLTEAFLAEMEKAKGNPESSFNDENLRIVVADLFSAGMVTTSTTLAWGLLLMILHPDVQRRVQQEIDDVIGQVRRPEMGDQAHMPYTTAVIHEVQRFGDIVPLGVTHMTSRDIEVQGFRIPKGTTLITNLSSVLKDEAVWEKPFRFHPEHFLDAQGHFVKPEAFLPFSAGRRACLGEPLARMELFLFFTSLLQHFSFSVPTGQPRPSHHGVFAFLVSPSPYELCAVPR
# Procedure, shortened: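 P450-Glo luminescent screen: recombinant CYP2D6 enzyme–proluciferin substrate mix preincubated with compound 10 min at room temperature, then NADPH regeneration added for 1 h at room temperature. Detection reagent added for 20 min; luciferin light read as relative luminescence units.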
# [4] = biological target: Cytochrome P450 3A4 (Homo sapiens) (UniProt P08684); test: Cytochrome P450 family 3 subfamily A member 4 (CYP3A4) small molecule antagonists: luciferase qHTS assay (AID 1645841); also: nearly all actives have a fitted effect of over 45% in size
# Sequence of Cytochrome P450 3A4 (Homo sapiens) (P08684 whole entry, looked up): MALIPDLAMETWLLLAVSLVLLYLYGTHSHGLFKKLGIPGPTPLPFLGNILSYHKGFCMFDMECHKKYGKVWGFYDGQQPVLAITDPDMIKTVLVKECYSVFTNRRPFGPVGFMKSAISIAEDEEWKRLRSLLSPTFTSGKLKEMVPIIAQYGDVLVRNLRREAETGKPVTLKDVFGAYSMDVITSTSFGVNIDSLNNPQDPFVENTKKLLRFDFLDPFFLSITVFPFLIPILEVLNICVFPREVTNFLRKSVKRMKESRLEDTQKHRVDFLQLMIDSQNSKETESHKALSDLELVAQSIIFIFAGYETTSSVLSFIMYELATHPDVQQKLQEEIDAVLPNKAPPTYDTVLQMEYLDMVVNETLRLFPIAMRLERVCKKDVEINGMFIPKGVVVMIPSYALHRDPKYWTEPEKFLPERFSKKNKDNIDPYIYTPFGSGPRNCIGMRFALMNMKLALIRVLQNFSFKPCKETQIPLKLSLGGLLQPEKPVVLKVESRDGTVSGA
# Procedure, shortened: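 P450-Glo CYP3A4 enzyme with proluciferin substrate was preincubated with DMSO-dissolved compounds for 10 min at room temperature. NADPH regeneration solution started a 1 h reaction. Detection reagent stopped it, and luminescence was read after 20 min.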
# [5] = biological target: Cytochrome P450 2C9 (Homo sapiens) (UniProt P11712); test: Cytochrome P450 family 2 subfamily C member 9 (CYP2C9) small molecule antagonists: luciferase biochemical (cell-free) qHTS assay (AID 1645842); also: nearly all actives have a fitted effect of over 55% in size; also: potency is read from the fitted curve at half-maximal effect
# Sequence of Cytochrome P450 2C9 (Homo sapiens) (P11712 whole entry, looked up): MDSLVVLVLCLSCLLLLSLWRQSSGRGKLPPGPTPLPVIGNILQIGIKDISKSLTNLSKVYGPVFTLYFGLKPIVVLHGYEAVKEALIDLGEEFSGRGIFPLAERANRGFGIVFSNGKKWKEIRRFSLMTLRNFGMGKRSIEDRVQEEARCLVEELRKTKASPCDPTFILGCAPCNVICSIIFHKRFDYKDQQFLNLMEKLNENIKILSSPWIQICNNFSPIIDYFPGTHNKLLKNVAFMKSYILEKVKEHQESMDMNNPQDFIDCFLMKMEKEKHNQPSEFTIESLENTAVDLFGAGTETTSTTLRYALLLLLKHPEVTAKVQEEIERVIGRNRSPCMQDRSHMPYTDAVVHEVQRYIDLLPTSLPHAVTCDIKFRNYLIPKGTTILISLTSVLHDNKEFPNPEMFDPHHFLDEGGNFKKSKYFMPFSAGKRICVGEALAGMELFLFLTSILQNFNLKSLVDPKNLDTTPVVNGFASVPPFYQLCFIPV
# Procedure, shortened: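 Luminescence, after 20 min with luciferin detection reagent, reflected CYP2C9 turnover during a 1 h NADPH-driven reaction at 37C. Enzyme-substrate mix contained 0.4% bovine serum albumin and was preincubated with compound 10 min at room temperature.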
Structure (SMILES),Potency [1],Potency [2],Potency [3],Potency [4],Potency [5]
CCCCN(CCN(CCCC)C(=O)N1CCOCC1)C(=O)N1CCOCC1,inactive,inactive,inactive,–,–
Nc1c(I)cc(I)c(C(=O)N(CCC(=O)O)c2ccccc2)c1I,inactive,inactive,inactive,–,–
O=c1[nH]sc2cc(Cl)ccc12,inactive,inactive,inactive,–,–
O=C(O)Cc1ccc(OCCNC[C@H](O)c2ccccc2)cc1,inactive,inactive,inactive,–,–
CC(=O)OCC(=O)Nc1cc(C#N)cc(NC(=O)COC(C)=O)c1Cl,inactive,inactive,inactive,inactive,inactive
CCOC(=O)CN1CCCC1=O,inactive,inactive,inactive,inactive,–
CC(=O)/C=C/C=C1/C2CCC(C2)C1(C)C (stereo unspecified),inactive,inactive,17.4 µM (active),–,–
CCN(CC)CC(=O)OCC(=O)[C@@]1(O)CC[C@H]2[C@@H]3CCC4=CC(=O)CC[C@]4(C)[C@H]3[C@@H](O)C[C@@]21C,inactive,inactive,inactive,–,–
CC(=O)N(CC(O)CO)c1c(I)c(C(=O)NCCO)c(I)c(C(=O)NCC(O)CO)c1I (stereo unspecified),inactive,inactive,inactive,inactive,inactive
O=C(CCOCCOCCOCCOCCC(=O)Nc1c(I)cc(I)c(C(=O)O)c1I)Nc1c(I)cc(I)c(C(=O)O)c1I,inactive,inactive,inactive,inactive,inactive
COc1cc2c(cc1OC)CN(C(=O)[C@H](C)N[C@@H](CCc1ccccc1)C(=O)O)[C@H](C(=O)O)C2,inactive,inactive,inactive,–,inactive
O=C1[C@@H]2[C@H]3CC[C@H](C3)[C@@H]2C(=O)N1CCCCN1CCN(c2ncccn2)CC1,inactive,inactive,15.5 µM (active),–,inactive
CN(C)C(=O)CNC(=O)Cc1ccccc1,inactive,inactive,inactive,inactive,inactive
CCCCCCCCCCCCCCCC[N+](C)(C)Cc1ccccc1,inactive,22.4 µM (active),0.195 µM (active),–,–
COc1c(C)c2c(c(O)c1C/C=C(\C)CCC(=O)OCCN1CCOCC1)C(=O)OC2,inactive,inactive,13.8 µM (active),–,–
CC1(C)O[C@@H]2C[C@H]3[C@@H]4C[C@H](F)C5=CC(=O)C=C[C@]5(C)[C@@]4(F)[C@@H](O)C[C@]3(C)[C@]2(C(=O)CO)O1,inactive,inactive,inactive,–,inactive
CCCc1ccc(OCC(=O)N2CCN(C(=O)COc3ccc(CCC)cc3OC)CC2)c(OC)c1,inactive,11.2 µM (active),inactive,–,–
CN(C(=O)C(Cl)Cl)c1ccc(OC(=O)c2ccco2)cc1,inactive,inactive,inactive,–,–
CC[N+]1(CC)CCC(=C(c2ccccc2)c2ccccc2)C1C (stereo unspecified),inactive,inactive,1.74 µM (active),–,–
OC(CCCN1CCCCC1)(c1ccccc1)c1ccccc1,inactive,inactive,0.138 µM (active),–,–
Cc1onc(-c2c(Cl)cccc2Cl)c1C(=O)Cl,inactive,inactive,inactive,–,–
O=C1CC2(CCCC2)CC(=O)N1CCNCC1COc2ccccc2O1 (stereo unspecified),inactive,inactive,0.49 µM (active),–,–
COC(=O)/C=C(/C)N,inactive,inactive,inactive,–,–
CC1c2ccccc2CN1NC(=O)c1ccc(Cl)c(S(N)(=O)=O)c1 (stereo unspecified),inactive,inactive,inactive,inactive,inactive

Structure (SMILES),Potency [1],Potency [2],Potency [3],Potency [4],Potency [5]
COCCOCC(OC)OC,inactive,inactive,inactive,inactive,inactive
Clc1ccc2c(c1)Nc1ccccc1S2,inactive,inactive,inactive,–,–
COc1ccc2c(c1)c(CC(=O)OC/C=C(\C)CC/C=C(\C)CCC=C(C)C)c(C)n2C(=O)c1ccc(Cl)cc1,inactive,inactive,12.3 µM (active),–,–
CCCC(=O)O[C@]1(C(=O)COC(=O)CC)CC[C@H]2[C@@H]3CCC4=CC(=O)CC[C@]4(C)[C@H]3[C@@H](O)C[C@@]21C,inactive,inactive,inactive,inactive,inactive
O=C(O)[C@@H](O)[C@H](O)[C@H](O)[C@@H](O)C(=O)O,inactive,inactive,inactive,inactive,–
O=C(NN1CCCC1)NS(=O)(=O)c1ccc(Cl)cc1,inactive,inactive,inactive,inactive,inactive
CC(=O)[C@@]1(O)CC[C@H]2[C@@H]3C[C@H](C)C4=CC(=O)CC[C@]4(C)[C@H]3CC[C@@]21C,inactive,inactive,inactive,–,–
CC(C)OP(=O)(CP(=O)(OC(C)C)OC(C)C)OC(C)C,inactive,inactive,inactive,–,–
COc1cc(C(=O)NC2CCCNC2)cc(OC)c1OC (stereo unspecified),inactive,inactive,inactive,–,–
CC(=O)N(CC(=O)N(C)C)c1ccccc1,inactive,inactive,inactive,inactive,inactive
O=C(OCC(COC(=O)c1cccnc1)(COC(=O)c1cccnc1)COC(=O)c1cccnc1)c1cccnc1,inactive,inactive,inactive,–,–
CC(=O)OCC(=O)[C@@]1(O)CCC2C3CCC4=CC(=O)CC[C@]4(C)C3[C@@H](O)C[C@@]21C (stereo partly specified),inactive,inactive,inactive,–,–
CO[C@@]1(NC(=O)CSC[C@@H](N)C(=O)O)C(=O)N2C(C(=O)O)=C(CSc3nnnn3C)CS[C@@H]21,inactive,inactive,inactive,inactive,inactive
O=C(O)C1CCC1,inactive,inactive,inactive,inactive,inactive
C[C@H](CN1CCCC1)C(=O)c1ccc(C(F)(F)F)cc1,inactive,inactive,2.19 µM (active),–,inactive
NC(=O)C1(N2CCCCC2)CCN(CCCN2c3ccccc3CCc3ccc(Cl)cc32)CC1,inactive,3.98 µM (active),2.45 µM (active),–,4.9 µM (active)
CCOC(=O)C(=O)c1csc(NC=O)n1,inactive,inactive,19.5 µM (active),–,inactive
Cn1c(=O)c2c(ncn2CC(=O)O)n(C)c1=O,inactive,inactive,inactive,–,inactive
O=C(OCC(O)CO)c1ccccc1Nc1ccnc2c(C(F)(F)F)cccc12 (stereo unspecified),inactive,inactive,11 µM (active),–,6.17 µM (active)
O=C(CCCCCCCCC#CI)Oc1ccccc1,inactive,inactive,5.42 µM (active),–,16.2 µM (active)
CC(NC(CCc1ccccc1)C(=O)O)C(=O)N1C(=O)N(C)CC1C(=O)O (stereo unspecified),inactive,inactive,inactive,–,inactive
COc1cc(/C=C/C(N)=O)cc(OC)c1OC,inactive,inactive,inactive,–,inactive
CCCCCCCCCCCCCCCCCCN(C)C,inactive,inactive,inactive,–,inactive
C#CC(C)(CC)OC(=O)c1ccccc1C(=O)O (stereo unspecified),inactive,inactive,inactive,–,inactive

# — PubChem BioAssay (NCATS)
